Results taken from PubChem BioAssay (EPA / NIEHS).
Records with an inconclusive call do not appear. Activity calls are given as the source filed them. How the source made its calls: active means hit-call score of the fitted dose curve at least 0.9, where 1 is the maximum; inconclusive means response in the unintended direction; inactive means score below 0.9.

Key:
[1] = target: rat Glutamate, NMDA Agonist Site (GluNMDA), Grin1 (gene 24408) (UniProt P35439); assay: NVS_LGIC_rGluNMDA_Agonist: NovaScreen (NVS) Ligand-Gated Ion Channel Assay for rat Glutamate, NMDA Agonist Site (GluNMDA) (AID 2283327)
Outline: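 Rat forebrain membranes, radioligand binding in the agonist-site protocol; 1 h after dosing; filter-based scintillation counting. Single-concentration duplicate screen at 25 uM, then concentration-response up to 50 uM for actives; gain-of-signal vs DMSO.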

[2] = target: rat Peripheral-type Benzodiazepine Receptor (PBR), Tspo (gene 24230) (UniProt P16257); assay: NVS_MP_rPBR: NovaScreen (NVS) Membrane Protein Assay for rat Peripheral-type Benzodiazepine Receptor (PBR) (AID 2283335)
Outline: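 Rat kidney membranes; radioligand binding with displacement, filter-based scintillation counting, 1 h incubation. Primary screen in duplicate at 25 uM, actives followed in concentration series; loss of binding vs DMSO.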

[3] = system: NCBI gene 100848466; assay: NVS_NR_bPR: NovaScreen (NVS) Nuclear Receptor Binding Assay for bovine Progextron Receptor (PR) (AID 2283343);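 further: actives lower bound radioligand signal below DMSO meaning displacement of the label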
Outline: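 Bovine uterine membrane preparation, cell-free; radioligand competitive displacement measured by scintillation counting 18 hours after dosing. Loss of signal versus DMSO baseline indicates binding; primary HTS single concentration 25 uM in duplicate, actives followed in concentration series.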

[4] = target: human Constitutive Androstane Receptor (CAR), NR1I3 (gene 9970) (UniProt Q14994); assay: NVS_NR_hCAR_Antagonist: NovaScreen (NVS) Nuclear Receptor Binding Assay for human Constitutive Androstane Receptor Antagonism (CAR) (AID 2283344)
Outline: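 Cell-free TR-FRET binding read 1 h after dosing, antagonist mode; loss of signal versus DMSO baseline. Primary screen in duplicate at a single 25 uM; actives retested in concentration series.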

[5] = target: human Peripheral-type Benzodiazepine Receptor (PBR), TSPO (gene 706) (UniProt P30536); assay: NVS_MP_hPBR: NovaScreen (NVS) Membrane Protein Assay for human Peripheral-type Benzodiazepine Receptor (PBR) (AID 2283331);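 further: hits reduce radioligand binding relative to DMSO baseline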
Outline: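 Human colonic cell membranes were incubated with test chemical for 1 hour; radioligand binding was measured by filter-based scintillation counting. Primary screen ran in duplicate at 25 uM, with actives followed in concentration series; loss of signal versus DMSO baseline.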

[6] = target: human Constitutive Androstane Receptor (CAR), NR1I3 (gene 9970) (UniProt Q14994); assay: NVS_NR_hCAR_Agonist: NovaScreen (NVS) Nuclear Receptor Binding Assay for human Constitutive Androstane Receptor Agonism (CAR) (AID 2283328)
Outline: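 Cell-free TR-FRET binding readout with extracted human CAR protein, read 1 h after dosing. Gain of signal fitted against DMSO baseline. Single-concentration duplicates at 25 uM, then concentration-response up to 50 uM for actives.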

[7] = target: bovine Estrogen Receptor (ER), ESR1 (gene 407238) (UniProt P49884); assay: NVS_NR_bER: NovaScreen (NVS) Nuclear Receptor Binding Assay for bovine Estrogen Receptor (ER) (AID 2283345);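 further: actives lower the bound radioligand count which means they displace the ER ligand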
Outline: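 Cell-free radioligand binding with receptor from bovine uterine membranes, read by scintillation counting 18 h after dosing. Loss of specific binding was scored against DMSO; primary screen at 25 uM in duplicate, actives then run as concentration series.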

[8] = target: Estrogen receptor (Homo sapiens) (UniProt P03372); assay: NVS_NR_hER: NovaScreen (NVS) Nuclear Receptor Binding Assay for human Estrogen Receptor (ER) (AID 2283348)
Outline: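 Cell-free radioligand binding with protein extracted from MCF7 cells; scintillation counting 18 hours after dosing. Loss of signal versus DMSO baseline read as displacement; primary single-concentration screen at 25 uM in duplicate, actives retested in concentration series.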

[9] = target: Estrogen receptor (Homo sapiens) (UniProt P03372); assay: OT_ER_ERaERa_1440: Odyssey Thera (OT) 24-hour HEK293T Protein-Complementation Assay for Estrogen Receptor-alpha/-alpha Homodimer (AID 2283349);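 further: hits raise fluorescence above DMSO for agonists and antagonists alike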
Outline: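 Readout is the rise in mean fluorescence from reporter fragment complementation when ERα LBD (aa 310-547) units dimerize in HEK293T cells. Measured 24 h after dosing and analysed as increase over DMSO control.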

[10] = target: Estrogen receptor (Homo sapiens) (UniProt P03372); assay: OT_ER_ERaERa_0480: Odyssey Thera (OT) 8-hour HEK293T Protein-Complementation Assay for Estrogen Receptor-alpha/-alpha Homodimer (AID 2283351);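 further: rise in fluorescence from reassembled reporter fragments on ERα LBD homodimer in nucleus or whole cell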
Outline: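 The readout is complementation of fragments fused to the human ER alpha ligand-binding domain (aa 310-547), stably expressed in HEK293T cells. After 8 h of exposure, the increase in nuclear/cytoplasmic fluorescence was measured by laser scanning cytometry and fitted relative to DMSO.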

[11] = target: Estrogen receptor (Homo sapiens) + Estrogen receptor beta (Homo sapiens) (UniProt P03372+Q92731); assay: OT_ER_ERaERb_0480: Odyssey Thera (OT) 8-hour HEK293T Protein-Complementation Assay for Estrogen Receptor-alpha/-beta Heterodimer (AID 2283352)
Outline: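 Fluorescence intensity readout from a protein-fragment complementation reporter in HEK293T; ER-alpha/ER-beta LBD heterodimer. Dosing 8 h. Gain-of-signal fit relative to DMSO negative control; laser scanning cytometry of whole-well cell population.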

[12] = target: Sodium channel protein type 1 subunit alpha (Rattus norvegicus) (UniProt P04774); assay: NVS_IC_rNaCh_site2: NovaScreen (NVS) Ion Channel Assay for rat Sodium Channel, Site 2 (NaCh) (AID 2283322);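 further: hit means loss of radioligand binding signal relative to DMSO so AC50 marks displacement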
Outline: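 Membranes: rat forebrain. Format: competitive radioligand displacement, filter separation, scintillation readout, 1 h exposure. Primary screen in duplicate at 25 uM; actives retested in concentration series.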

[13] = target: rat Gamma-Aminobutyric Acid Type A Receptor, Non-Selective (GABAR-NonSelective), Gabra1 (gene 29705) (UniProt P62813); assay: NVS_LGIC_rGABAR_NonSelective: NovaScreen (NVS) Ligand-Gated Ion Channel Assay for rat Gamma-Aminobutyric Acid Type A Receptor, Non-Selective (GABAR-NonSelective) (AID 2283326)
Outline: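 Radioligand displacement on rat whole-brain extract, 1 h, filter scintillation readout; signal loss fitted versus DMSO. Primary screen in duplicate at 25 uM; hits (e.g. ≥30% inhibition) retested in concentration-response up to 50 uM.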

[14] = target: chimpanzee Androgen Receptor (AR), AR (gene 747460) (UniProt O97775); assay: NVS_NR_cAR: NovaScreen (NVS) Nuclear Receptor Binding Assay for chimpanzee Androgen Receptor (AR) (AID 2283346);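 further: radioligand displacement from AR measured by scintillation counting in a cell-free assay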
Outline: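 Cell-free radioligand displacement using receptor protein extracted from Sf9/Sf21 cells; bound radioligand measured by scintillation counting 72 hours after chemical dosing. Loss of signal versus DMSO baseline indicates binding; primary screen single-concentration in duplicate at 25 uM, actives followed in concentration series.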

[15] = target: human Androgen Receptor (AR), AR (gene 367) (UniProt P10275); assay: NVS_NR_hAR: NovaScreen (NVS) Nuclear Receptor Binding Assay for human Androgen Receptor (AR) (AID 2283332)
Outline: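 Actives from a duplicate 25 uM single-point screen went on to concentration series. Read-out after 20 h was scintillation counting of displaced radioligand in LnCAP extract, with DMSO as baseline.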

[16] = NVS_IC_rCaBTZCHL: NovaScreen (NVS) Ion Channel Assay for Calcium Channel, Type L, Benzothiazepine Site (CaBTZCHL) (AID 2283337)
Outline: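 Radioligand displacement at the benzothiazepine site using rat cortical membranes; bound label measured by filtration and scintillation counting 1.5 h after dosing. Single-point 25 uM in duplicate, then concentration series; DMSO baseline.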

Sequence of human Androgen Receptor (AR), AR (gene 367) (P10275 whole entry, looked up): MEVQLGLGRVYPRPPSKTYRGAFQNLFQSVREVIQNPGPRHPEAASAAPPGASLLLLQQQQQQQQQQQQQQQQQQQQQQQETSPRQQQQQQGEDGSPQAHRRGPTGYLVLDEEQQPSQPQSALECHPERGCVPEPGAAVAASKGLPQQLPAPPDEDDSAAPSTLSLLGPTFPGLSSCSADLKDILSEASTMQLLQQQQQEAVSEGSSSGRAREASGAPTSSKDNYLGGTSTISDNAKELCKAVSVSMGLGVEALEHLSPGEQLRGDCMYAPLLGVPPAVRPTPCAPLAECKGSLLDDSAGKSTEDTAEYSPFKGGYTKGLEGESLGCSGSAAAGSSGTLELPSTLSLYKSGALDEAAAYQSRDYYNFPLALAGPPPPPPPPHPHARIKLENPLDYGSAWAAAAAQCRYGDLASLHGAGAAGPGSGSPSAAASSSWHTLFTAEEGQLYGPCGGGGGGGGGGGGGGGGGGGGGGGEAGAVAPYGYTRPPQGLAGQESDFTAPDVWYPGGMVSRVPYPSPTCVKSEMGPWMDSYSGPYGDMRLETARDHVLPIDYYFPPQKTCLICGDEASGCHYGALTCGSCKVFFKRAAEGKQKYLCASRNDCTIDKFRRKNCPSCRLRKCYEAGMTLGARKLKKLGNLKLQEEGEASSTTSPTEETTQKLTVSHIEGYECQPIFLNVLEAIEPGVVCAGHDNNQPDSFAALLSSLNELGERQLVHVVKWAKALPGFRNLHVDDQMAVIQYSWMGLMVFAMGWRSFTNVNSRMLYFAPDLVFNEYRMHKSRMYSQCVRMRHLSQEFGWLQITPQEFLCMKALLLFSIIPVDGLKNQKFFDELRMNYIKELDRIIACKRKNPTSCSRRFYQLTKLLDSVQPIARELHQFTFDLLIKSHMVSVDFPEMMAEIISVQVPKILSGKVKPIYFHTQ
Sequence of rat Peripheral-type Benzodiazepine Receptor (PBR), Tspo (gene 24230) (P16257 whole entry, looked up): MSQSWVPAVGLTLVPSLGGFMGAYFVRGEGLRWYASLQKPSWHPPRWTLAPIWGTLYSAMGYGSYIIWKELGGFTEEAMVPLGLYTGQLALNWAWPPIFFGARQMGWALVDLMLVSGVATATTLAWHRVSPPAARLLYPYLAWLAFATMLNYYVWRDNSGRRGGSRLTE
Sequence of human Constitutive Androstane Receptor (CAR), NR1I3 (gene 9970) (Q14994 whole entry, looked up): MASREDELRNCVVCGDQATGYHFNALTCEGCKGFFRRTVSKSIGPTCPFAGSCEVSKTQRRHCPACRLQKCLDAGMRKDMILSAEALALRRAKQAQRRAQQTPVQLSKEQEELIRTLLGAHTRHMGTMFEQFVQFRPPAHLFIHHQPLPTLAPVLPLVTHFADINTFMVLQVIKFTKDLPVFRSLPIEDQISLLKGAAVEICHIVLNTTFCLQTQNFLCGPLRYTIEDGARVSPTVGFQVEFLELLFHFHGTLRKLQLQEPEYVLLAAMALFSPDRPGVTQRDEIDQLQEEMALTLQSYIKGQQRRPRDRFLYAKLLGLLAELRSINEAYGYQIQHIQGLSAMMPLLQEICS
Sequence of chimpanzee Androgen Receptor (AR), AR (gene 747460) (O97775 whole entry, looked up): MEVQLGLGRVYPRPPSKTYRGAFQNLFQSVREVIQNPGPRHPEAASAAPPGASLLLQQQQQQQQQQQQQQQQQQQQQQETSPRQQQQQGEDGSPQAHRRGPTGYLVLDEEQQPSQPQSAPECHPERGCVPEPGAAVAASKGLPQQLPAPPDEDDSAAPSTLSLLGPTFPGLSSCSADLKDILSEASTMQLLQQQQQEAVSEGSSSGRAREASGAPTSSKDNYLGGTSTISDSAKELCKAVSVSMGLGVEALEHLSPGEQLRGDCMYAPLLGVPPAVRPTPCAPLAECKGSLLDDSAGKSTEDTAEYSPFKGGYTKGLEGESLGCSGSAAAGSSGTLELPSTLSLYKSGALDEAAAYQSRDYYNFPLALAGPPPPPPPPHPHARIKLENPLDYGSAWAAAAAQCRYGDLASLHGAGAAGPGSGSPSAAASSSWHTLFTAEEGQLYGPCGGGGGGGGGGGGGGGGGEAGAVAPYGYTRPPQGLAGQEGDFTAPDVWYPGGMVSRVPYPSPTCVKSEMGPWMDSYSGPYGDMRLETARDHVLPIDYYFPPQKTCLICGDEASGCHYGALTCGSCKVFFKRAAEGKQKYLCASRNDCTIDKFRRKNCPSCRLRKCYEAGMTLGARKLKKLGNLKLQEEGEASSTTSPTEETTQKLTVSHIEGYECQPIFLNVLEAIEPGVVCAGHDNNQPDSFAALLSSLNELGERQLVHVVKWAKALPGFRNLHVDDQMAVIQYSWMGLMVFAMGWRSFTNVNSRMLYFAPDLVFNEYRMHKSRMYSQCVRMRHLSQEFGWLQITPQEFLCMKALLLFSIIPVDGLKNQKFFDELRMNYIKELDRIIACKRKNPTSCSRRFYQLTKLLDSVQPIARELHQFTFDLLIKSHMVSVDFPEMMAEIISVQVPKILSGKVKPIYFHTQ
Sequence of bovine Estrogen Receptor (ER), ESR1 (gene 407238) (P49884 whole entry, looked up): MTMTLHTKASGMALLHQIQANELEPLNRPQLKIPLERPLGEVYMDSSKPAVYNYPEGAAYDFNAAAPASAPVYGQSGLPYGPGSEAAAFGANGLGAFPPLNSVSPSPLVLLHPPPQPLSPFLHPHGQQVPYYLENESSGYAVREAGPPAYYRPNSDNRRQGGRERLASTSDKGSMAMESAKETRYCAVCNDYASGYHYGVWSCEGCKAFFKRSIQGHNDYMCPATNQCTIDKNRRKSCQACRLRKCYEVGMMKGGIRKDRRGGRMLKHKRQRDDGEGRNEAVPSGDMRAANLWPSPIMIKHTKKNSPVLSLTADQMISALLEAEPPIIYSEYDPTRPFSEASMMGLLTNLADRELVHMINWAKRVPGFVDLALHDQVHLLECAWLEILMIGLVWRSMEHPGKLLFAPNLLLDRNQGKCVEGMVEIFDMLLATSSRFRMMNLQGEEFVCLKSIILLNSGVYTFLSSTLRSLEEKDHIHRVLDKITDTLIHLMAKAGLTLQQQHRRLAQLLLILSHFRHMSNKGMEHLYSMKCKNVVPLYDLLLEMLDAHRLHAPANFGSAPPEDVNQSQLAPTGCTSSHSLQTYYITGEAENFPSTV
Sequence of Estrogen receptor (Homo sapiens) + Estrogen receptor beta (Homo sapiens) (P03372 whole entry, looked up, the tested form may be a part): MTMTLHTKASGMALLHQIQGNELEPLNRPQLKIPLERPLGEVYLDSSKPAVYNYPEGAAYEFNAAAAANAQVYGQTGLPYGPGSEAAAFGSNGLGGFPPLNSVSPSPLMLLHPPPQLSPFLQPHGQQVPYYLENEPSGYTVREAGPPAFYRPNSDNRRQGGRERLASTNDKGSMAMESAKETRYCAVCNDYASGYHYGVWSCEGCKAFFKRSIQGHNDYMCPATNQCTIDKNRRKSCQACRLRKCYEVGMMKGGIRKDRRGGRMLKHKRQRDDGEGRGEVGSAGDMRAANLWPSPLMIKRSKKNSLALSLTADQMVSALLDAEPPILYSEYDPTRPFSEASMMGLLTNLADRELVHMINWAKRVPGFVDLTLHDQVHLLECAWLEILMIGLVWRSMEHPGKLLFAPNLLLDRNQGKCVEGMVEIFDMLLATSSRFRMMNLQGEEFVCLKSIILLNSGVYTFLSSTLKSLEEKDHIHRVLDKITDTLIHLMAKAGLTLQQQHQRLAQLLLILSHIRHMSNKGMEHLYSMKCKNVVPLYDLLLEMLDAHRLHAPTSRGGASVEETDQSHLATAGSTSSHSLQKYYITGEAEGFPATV
Sequence of Estrogen receptor (Homo sapiens) + Estrogen receptor beta (Homo sapiens) (Q92731 whole entry, looked up, the tested form may be a part): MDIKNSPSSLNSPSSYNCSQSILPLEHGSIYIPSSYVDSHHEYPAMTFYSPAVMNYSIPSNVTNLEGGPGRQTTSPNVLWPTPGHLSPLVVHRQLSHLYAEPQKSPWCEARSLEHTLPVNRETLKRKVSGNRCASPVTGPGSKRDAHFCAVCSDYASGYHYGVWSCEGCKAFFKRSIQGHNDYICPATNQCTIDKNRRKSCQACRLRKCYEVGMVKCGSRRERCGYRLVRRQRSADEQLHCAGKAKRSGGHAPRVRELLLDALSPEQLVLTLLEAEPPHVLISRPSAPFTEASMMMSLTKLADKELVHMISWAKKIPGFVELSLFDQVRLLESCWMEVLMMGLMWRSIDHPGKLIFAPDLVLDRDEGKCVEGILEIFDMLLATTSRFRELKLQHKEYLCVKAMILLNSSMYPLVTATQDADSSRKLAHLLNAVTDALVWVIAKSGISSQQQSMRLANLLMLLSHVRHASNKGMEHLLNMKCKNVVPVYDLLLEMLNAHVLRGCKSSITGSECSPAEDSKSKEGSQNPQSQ
Sequence of Estrogen receptor (Homo sapiens) (P03372 whole entry, looked up, the tested form may be a part): as the sequence (P03372 whole entry, looked up, the tested form may be a part) above
Sequence of human Peripheral-type Benzodiazepine Receptor (PBR), TSPO (gene 706) (P30536 whole entry, looked up): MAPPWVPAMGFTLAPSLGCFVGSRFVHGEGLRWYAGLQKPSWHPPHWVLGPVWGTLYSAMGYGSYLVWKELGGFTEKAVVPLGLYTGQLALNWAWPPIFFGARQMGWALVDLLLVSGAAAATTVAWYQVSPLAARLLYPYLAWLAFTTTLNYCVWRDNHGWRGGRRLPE

CCCCCCCCCCCCc1cccc(S(=O)(=O)O)c1
outcome [1]: inactive | AC50 [2]: 12.4 µM (active) | AC50 [3]: 19.5 µM (active) | AC50 [4]: 17.9 µM (active)

CCOC(=O)CCN(SN(C)C(=O)Oc1cccc2c1OC(C)(C)C2)C(C)C
AC50 [5]: 5.06 µM (active) | AC50 [2]: 4.91 µM (active)

O=C(N[C@H]1CN2CCC1CC2)c1ccc2c(c1)OCCO2
outcome [6]: inactive

Cc1cccc(OP(=O)(Oc2cccc(C)c2)Oc2cccc(C)c2)c1
AC50 [5]: 1.79 µM (active) | AC50 [2]: 1.26 µM (active)

Cc1ccccc1OP(=O)(Oc1ccccc1)Oc1ccccc1
AC50 [5]: 1.28 µM (active) | AC50 [2]: 0.284 µM (active)

Cc1ccc(OP(=O)(Oc2ccc(C)cc2C)Oc2ccc(C)cc2C)c(C)c1
AC50 [5]: 0.422 µM (active) | AC50 [2]: 1.06 µM (active)

CCOCn1c(-c2ccc(Cl)cc2)c(C#N)c(Br)c1C(F)(F)F
AC50 [5]: 0.368 µM (active) | outcome [7]: inactive | outcome [8]: inactive | AC50 [9]: 12.4 µM (active) | outcome [10]: inactive | AC50 [11]: 16.9 µM (active)

CC(C)(COCC1CO1)COCC1CO1 (centres undefined)
AC50 [12]: 2.05 µM (active) | outcome [2]: inactive

CCOP(=O)(OCC)SCCSCC
outcome [12]: inactive

Oc1cc(Cl)c(Cl)cc1Cl
outcome [13]: inactive | outcome [14]: inactive

CCCCCCCCCCCCN(C)C
outcome [12]: inactive | outcome [9]: inactive | outcome [10]: inactive | outcome [11]: inactive

O=C1C=CC(=O)c2ccccc21
AC50 [15]: 33.9 µM (active)

NC(=O)CCl
AC50 [12]: 42.5 µM (active)

O=S(=O)(C(Cl)(Cl)Cl)C(Cl)(Cl)Cl
outcome [16]: inactive

CC(C)O.CC(C)O.OCCN(CCO)CCO.OCCN(CCO)CCO.[Ti]
AC50 [4]: 25 µM (active)

O=c1[nH]c2ccccc2n1C1CCN(CCCC(c2ccc(F)cc2)c2ccc(F)cc2)CC1
outcome [7]: inactive | outcome [8]: inactive

C=CC(=O)[O][Sn]([CH2]CCC)([CH2]CCC)[CH2]CCC
outcome [7]: inactive | outcome [8]: inactive

OCC(c1ccc(Cl)cc1)c1ccc(Cl)cc1
outcome [7]: inactive

OC(Cc1ccccc1Cl)(Cn1[nH]cnc1=S)C1(Cl)CC1 (centres undefined)
outcome [15]: inactive | outcome [14]: inactive

Cc1cc(C(C)(C)c2ccc(O)c(C)c2)ccc1O
AC50 [15]: 2.93 µM (active) | outcome [2]: inactive | outcome [14]: inactive | outcome [8]: inactive

O=C(CCl)Nc1ccccc1
outcome [7]: inactive | outcome [14]: inactive | outcome [9]: inactive | outcome [10]: inactive

Cc1ccc2nc3sc(=O)sc3nc2c1
AC50 [14]: 0.363 µM (active)

Nc1c(Oc2ccccc2)cc(O)c2c1C(=O)c1ccccc1C2=O
outcome [15]: inactive | outcome [14]: inactive

CCC[CH2][Sn]([Cl])([Cl])[CH2]CCC
AC50 [14]: 19.6 µM (active) | outcome [8]: inactive | outcome [9]: inactive | outcome [10]: inactive | outcome [11]: inactive

Cc1cc(SCc2sc(-c3ccc(C(F)(F)F)c(F)c3)nc2C)ccc1OCC(=O)O
outcome [7]: inactive | outcome [8]: inactive

C#CCOC(=O)/C=C(C)/C=C/CC(C)CCCC(C)C (centres undefined)
outcome [14]: inactive

[Cl][Sn]([c]1ccccc1)([c]1ccccc1)[c]1ccccc1
AC50 [15]: 0.746 µM (active) | outcome [14]: inactive

O=c1oc2ccccc2c(O)c1C(CC(O)c1ccc(-c2ccc(Br)cc2)cc1)c1ccccc1 (centres undefined)
outcome [7]: inactive | outcome [14]: inactive

CCOP(=S)(OCC)OP(=S)(OCC)OCC
AC50 [2]: 17.8 µM (active)

CC(C)(C1CCC(O)CC1)C1CCC(O)CC1 (centres undefined)
outcome [7]: inactive

O=C1c2ccccc2C(=O)C1C(=O)C(c1ccccc1)c1ccc(Cl)cc1 (centres undefined)
outcome [2]: inactive | outcome [7]: inactive | AC50 [14]: 26.4 µM (active) | AC50 [8]: 17.6 µM (active) | outcome [9]: inactive | outcome [10]: inactive

CC1(C)[C@H](C(=O)O[C@H](C#N)c2cccc(Oc3ccccc3)c2)[C@@H]1/C=C(\Cl)C(F)(F)F
outcome [2]: inactive

Nc1nc(N)nc(Cl)n1
outcome [16]: inactive

Brc1ccc(Br)cc1
outcome [16]: inactive

N#CS
outcome [14]: inactive

CC(C)[C@@H](Nc1ccc(C(F)(F)F)cc1Cl)C(=O)OC(C#N)c1cccc(Oc2ccccc2)c1 (some centres undefined)
outcome [7]: inactive | outcome [8]: inactive

Nc1ccc(N)cc1
AC50 [14]: 25 µM (active)

CC(O)(CS(=O)(=O)c1ccc(F)cc1)C(=O)Nc1ccc(C#N)c(C(F)(F)F)c1 (centres undefined)
outcome [7]: inactive | outcome [9]: inactive | outcome [10]: inactive | outcome [11]: inactive

O=[N+]([O-])c1ccc(Cl)c([N+](=O)[O-])c1
outcome [7]: inactive | AC50 [14]: 11.9 µM (active) | outcome [8]: inactive | outcome [10]: inactive

O=[N+]([O-])c1ccc(Nc2ccccc2)cc1
outcome [2]: inactive | outcome [8]: inactive

[F][Sn]([c]1ccccc1)([c]1ccccc1)[c]1ccccc1
outcome [7]: inactive

Oc1c(Br)cc(Br)cc1Br
outcome [7]: inactive | outcome [9]: inactive | outcome [10]: inactive | outcome [11]: inactive

O=S(=O)(c1ccc(Cl)cc1)c1cc(Cl)c(Cl)cc1Cl
outcome [7]: inactive

CC(C)=CC1C(C(=O)OCc2cccc(Oc3ccccc3)c2)C1(C)C (centres undefined)
outcome [14]: inactive
